Results published in ChEMBL document CHEMBL1961873, “Compounds: GSK PKIS; Assays: Nanosyn kinase panel” (2012).

Key:
[1] = molecular target: T1, Serine/threonine-protein kinase D2 (Homo sapiens) (UniProt Q9BZL6); conditions: at 1 µM;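 also: mean value of PRKD2 inhibition, from the GSK PKIS screening panel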
T1 sequence (whole entry): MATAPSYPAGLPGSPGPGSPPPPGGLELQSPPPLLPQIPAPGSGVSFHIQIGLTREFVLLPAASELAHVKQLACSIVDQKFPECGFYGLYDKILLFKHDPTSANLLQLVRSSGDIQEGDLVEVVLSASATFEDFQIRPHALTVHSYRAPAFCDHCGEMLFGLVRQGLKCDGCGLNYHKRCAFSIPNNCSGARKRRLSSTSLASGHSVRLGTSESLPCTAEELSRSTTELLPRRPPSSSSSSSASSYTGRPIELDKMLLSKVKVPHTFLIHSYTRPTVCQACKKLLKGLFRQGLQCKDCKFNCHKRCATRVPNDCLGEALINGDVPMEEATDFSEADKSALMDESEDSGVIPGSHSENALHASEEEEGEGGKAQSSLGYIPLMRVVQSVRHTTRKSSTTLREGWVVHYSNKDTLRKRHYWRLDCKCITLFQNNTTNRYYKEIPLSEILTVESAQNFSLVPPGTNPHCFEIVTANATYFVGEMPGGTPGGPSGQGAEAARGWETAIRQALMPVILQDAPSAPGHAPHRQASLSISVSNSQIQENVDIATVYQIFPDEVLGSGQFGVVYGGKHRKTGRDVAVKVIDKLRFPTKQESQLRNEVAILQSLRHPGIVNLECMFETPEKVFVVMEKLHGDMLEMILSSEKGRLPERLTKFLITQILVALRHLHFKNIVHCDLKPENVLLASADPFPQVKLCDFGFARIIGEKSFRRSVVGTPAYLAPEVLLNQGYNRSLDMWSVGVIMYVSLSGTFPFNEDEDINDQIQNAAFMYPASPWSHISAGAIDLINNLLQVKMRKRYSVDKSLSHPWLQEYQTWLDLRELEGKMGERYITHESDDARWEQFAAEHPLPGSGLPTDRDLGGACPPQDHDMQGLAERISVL

[2] = molecular target: T2, Serine/threonine-protein kinase D3 (Homo sapiens) (UniProt O94806); conditions: at 0.1 µM
T2 sequence (whole entry): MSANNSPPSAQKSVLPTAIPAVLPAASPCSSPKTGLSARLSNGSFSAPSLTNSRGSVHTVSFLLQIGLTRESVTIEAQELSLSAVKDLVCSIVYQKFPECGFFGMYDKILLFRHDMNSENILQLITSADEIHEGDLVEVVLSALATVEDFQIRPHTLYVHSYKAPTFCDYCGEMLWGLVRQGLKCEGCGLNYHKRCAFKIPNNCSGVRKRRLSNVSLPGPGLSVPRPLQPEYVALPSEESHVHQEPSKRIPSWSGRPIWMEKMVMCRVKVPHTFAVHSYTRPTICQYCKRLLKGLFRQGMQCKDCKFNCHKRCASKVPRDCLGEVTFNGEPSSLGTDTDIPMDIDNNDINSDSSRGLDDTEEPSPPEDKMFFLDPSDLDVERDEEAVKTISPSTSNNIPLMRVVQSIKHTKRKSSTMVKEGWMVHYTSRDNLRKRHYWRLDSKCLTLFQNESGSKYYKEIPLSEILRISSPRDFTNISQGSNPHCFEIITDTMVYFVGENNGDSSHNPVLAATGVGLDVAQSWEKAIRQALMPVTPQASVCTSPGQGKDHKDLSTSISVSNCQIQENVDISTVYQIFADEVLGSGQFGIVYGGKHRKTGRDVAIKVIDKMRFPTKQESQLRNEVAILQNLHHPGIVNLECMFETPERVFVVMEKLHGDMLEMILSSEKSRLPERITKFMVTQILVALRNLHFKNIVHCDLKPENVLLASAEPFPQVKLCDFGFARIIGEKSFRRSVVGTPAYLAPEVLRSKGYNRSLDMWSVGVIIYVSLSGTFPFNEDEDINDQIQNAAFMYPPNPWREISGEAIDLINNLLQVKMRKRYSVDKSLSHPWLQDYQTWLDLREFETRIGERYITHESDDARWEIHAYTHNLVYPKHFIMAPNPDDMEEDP

[3] = molecular target: T2, Serine/threonine-protein kinase D3 (Homo sapiens); conditions: at 1 µM
[4] = molecular target: T3, cGMP-dependent protein kinase 1 (Homo sapiens) (UniProt Q13976); conditions: at 0.1 µM
T3 sequence (whole entry): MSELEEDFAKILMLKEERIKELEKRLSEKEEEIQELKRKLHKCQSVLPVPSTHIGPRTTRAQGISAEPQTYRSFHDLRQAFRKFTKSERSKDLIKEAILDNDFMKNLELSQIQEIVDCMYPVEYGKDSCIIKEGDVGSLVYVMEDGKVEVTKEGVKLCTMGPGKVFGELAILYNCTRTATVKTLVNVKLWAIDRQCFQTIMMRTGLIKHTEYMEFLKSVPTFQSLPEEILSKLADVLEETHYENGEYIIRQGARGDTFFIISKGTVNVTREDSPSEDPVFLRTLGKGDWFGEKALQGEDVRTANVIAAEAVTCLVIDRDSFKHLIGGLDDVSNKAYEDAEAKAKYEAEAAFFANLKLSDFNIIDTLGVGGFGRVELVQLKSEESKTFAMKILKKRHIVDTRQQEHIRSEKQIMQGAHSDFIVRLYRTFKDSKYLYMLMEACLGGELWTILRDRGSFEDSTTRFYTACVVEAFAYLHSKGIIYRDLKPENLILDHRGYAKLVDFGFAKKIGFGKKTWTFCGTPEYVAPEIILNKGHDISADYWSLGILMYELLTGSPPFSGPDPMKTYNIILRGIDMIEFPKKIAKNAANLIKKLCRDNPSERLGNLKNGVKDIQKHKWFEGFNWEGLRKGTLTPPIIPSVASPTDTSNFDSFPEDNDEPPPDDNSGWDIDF

[5] = molecular target: T3, cGMP-dependent protein kinase 1 (Homo sapiens); conditions: at 1 µM
[6] = molecular target: T4, cGMP-dependent protein kinase 2 (Homo sapiens) (UniProt Q13237); conditions: at 0.1 µM
T4 sequence (whole entry): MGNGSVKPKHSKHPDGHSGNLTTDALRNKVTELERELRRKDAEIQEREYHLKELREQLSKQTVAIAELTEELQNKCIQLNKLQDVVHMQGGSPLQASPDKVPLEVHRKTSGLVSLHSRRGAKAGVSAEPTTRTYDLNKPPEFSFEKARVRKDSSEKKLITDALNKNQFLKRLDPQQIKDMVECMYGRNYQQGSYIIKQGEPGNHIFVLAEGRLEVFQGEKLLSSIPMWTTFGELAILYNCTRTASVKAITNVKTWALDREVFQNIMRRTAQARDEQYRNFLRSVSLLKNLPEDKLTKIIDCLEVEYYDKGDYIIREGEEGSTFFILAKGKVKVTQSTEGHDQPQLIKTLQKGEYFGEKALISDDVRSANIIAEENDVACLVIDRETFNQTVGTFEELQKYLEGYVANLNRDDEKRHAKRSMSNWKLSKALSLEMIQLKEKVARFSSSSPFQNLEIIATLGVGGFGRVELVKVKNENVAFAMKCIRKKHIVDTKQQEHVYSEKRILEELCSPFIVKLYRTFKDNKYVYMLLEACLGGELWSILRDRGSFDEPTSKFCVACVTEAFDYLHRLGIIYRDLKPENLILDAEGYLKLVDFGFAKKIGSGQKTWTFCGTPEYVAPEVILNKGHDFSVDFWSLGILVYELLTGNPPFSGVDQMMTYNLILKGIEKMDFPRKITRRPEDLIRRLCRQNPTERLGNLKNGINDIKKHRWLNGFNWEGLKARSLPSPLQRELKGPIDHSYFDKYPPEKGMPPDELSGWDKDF

[7] = molecular target: T4, cGMP-dependent protein kinase 2 (Homo sapiens); conditions: at 1 µM
[8] = molecular target: T5, cAMP-dependent protein kinase catalytic subunit PRKX (Homo sapiens) (UniProt P51817); conditions: at 0.1 µM
T5 sequence (whole entry): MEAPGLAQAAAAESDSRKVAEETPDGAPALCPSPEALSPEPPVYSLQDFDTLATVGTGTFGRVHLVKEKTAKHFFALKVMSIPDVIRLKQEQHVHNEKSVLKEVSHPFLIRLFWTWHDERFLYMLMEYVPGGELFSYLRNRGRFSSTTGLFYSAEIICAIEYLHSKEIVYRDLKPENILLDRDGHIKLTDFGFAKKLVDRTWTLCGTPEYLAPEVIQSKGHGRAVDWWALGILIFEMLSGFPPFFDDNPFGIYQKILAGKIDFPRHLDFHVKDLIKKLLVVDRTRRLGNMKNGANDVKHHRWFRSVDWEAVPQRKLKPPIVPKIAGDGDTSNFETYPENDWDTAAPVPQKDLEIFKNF

[9] = molecular target: T5, cAMP-dependent protein kinase catalytic subunit PRKX (Homo sapiens); conditions: at 1 µM
[10] = molecular target: Rho-associated protein kinase 1 (Homo sapiens) (UniProt Q13464); conditions: at 0.1 µM
[11] = molecular target: Rho-associated protein kinase 1 (Homo sapiens) (UniProt Q13464); conditions: at 1 µM
[12] = molecular target: Rho-associated protein kinase 2 (Homo sapiens) (UniProt O75116); conditions: at 0.1 µM
[13] = molecular target: Rho-associated protein kinase 2 (Homo sapiens) (UniProt O75116); conditions: at 1 µM
[14] = molecular target: Ribosomal protein S6 kinase alpha-1 (Homo sapiens) (UniProt Q15418); conditions: at 0.1 µM
[15] = molecular target: Ribosomal protein S6 kinase alpha-1 (Homo sapiens) (UniProt Q15418); conditions: at 1 µM
[16] = molecular target: Ribosomal protein S6 kinase alpha-3 (Homo sapiens) (UniProt P51812); conditions: at 0.1 µM
[17] = molecular target: Ribosomal protein S6 kinase alpha-3 (Homo sapiens) (UniProt P51812); conditions: at 1 µM
[18] = molecular target: Ribosomal protein S6 kinase alpha-2 (Homo sapiens) (UniProt Q15349); conditions: at 0.1 µM
[19] = molecular target: Ribosomal protein S6 kinase alpha-2 (Homo sapiens) (UniProt Q15349); conditions: at 1 µM
[20] = molecular target: Ribosomal protein S6 kinase alpha-6 (Homo sapiens) (UniProt Q9UK32); conditions: at 0.1 µM;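 also: reported value is the mean inhibition of RSK4, from the GSK PKIS kinase inhibitor screen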
Sequence of Ribosomal protein S6 kinase alpha-6 (Homo sapiens) (Q9UK32 whole entry): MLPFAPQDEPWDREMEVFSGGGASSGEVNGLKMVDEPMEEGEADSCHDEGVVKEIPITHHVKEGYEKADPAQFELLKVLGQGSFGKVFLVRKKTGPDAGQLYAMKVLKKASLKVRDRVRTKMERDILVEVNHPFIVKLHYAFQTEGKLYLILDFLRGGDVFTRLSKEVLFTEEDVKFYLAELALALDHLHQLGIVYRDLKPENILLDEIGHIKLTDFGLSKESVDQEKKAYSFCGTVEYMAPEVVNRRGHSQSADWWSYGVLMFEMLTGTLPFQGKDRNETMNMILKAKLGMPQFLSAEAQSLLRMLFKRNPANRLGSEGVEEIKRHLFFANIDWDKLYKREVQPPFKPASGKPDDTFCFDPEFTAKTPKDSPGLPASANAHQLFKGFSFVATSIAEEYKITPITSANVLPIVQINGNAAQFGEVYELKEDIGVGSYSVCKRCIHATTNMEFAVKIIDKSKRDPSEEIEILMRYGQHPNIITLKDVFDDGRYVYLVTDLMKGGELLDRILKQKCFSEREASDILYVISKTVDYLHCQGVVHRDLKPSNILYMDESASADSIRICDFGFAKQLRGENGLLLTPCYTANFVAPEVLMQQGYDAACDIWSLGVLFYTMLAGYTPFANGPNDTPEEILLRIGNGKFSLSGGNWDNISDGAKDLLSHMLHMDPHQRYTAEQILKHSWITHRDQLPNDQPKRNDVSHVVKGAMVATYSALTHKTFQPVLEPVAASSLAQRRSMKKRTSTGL

Sequence of Ribosomal protein S6 kinase alpha-1 (Homo sapiens) (Q15418 whole entry): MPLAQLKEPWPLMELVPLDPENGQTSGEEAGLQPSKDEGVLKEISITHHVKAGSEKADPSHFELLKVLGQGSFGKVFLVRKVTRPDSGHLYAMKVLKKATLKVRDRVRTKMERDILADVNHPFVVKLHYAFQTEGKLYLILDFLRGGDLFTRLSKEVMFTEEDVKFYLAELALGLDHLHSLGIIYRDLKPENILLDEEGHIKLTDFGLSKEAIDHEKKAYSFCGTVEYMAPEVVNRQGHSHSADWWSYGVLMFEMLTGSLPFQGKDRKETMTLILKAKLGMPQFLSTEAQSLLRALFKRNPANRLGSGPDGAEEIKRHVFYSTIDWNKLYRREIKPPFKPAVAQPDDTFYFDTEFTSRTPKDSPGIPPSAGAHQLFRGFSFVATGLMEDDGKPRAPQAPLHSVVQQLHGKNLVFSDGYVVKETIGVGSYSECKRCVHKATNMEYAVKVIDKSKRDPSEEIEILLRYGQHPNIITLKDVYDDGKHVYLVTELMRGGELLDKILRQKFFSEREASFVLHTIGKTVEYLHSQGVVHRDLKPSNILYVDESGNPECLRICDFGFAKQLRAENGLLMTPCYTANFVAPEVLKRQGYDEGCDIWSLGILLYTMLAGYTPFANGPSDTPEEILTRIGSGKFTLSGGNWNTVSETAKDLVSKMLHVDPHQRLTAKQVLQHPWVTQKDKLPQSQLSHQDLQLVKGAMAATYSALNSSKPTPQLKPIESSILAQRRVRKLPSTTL
Sequence of Ribosomal protein S6 kinase alpha-3 (Homo sapiens) (P51812 whole entry): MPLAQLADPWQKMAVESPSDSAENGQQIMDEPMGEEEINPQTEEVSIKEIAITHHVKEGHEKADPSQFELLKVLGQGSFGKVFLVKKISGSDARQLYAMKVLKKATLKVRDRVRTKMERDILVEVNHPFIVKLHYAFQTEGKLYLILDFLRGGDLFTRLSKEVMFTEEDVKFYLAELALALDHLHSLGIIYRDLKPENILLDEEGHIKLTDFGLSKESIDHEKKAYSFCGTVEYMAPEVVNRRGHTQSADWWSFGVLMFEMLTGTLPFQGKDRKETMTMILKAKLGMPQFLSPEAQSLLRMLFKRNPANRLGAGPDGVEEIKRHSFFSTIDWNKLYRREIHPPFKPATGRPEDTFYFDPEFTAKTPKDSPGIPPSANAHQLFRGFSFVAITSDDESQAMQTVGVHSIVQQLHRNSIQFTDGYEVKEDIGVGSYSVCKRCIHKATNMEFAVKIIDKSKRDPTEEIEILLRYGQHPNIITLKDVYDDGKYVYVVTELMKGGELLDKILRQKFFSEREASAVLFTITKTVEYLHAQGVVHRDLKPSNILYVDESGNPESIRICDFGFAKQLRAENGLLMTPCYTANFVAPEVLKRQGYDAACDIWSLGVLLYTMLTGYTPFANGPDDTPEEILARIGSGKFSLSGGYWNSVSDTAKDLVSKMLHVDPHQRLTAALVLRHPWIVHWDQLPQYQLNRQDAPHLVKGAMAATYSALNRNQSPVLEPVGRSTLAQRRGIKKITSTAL
Sequence of Ribosomal protein S6 kinase alpha-2 (Homo sapiens) (Q15349 whole entry): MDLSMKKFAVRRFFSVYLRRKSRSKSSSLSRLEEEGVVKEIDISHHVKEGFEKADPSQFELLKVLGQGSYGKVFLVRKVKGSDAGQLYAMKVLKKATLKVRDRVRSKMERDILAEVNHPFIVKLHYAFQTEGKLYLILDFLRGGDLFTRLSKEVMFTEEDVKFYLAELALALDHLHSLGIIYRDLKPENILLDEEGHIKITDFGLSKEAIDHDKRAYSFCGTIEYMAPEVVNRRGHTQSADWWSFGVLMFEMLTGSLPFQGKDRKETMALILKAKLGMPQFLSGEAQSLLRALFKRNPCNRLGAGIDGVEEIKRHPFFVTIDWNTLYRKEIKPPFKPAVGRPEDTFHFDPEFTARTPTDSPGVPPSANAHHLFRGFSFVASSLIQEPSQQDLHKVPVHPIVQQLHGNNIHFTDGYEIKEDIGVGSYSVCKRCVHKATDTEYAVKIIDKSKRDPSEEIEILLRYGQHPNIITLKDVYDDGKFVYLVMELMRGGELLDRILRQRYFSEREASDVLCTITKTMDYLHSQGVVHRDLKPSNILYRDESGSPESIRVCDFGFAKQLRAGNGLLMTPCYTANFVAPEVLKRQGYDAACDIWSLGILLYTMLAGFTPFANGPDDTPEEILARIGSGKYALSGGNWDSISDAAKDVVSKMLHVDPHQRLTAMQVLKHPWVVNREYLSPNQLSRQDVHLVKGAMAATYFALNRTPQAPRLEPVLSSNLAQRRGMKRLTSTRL
Sequence of Rho-associated protein kinase 2 (Homo sapiens) (O75116 whole entry, looked up): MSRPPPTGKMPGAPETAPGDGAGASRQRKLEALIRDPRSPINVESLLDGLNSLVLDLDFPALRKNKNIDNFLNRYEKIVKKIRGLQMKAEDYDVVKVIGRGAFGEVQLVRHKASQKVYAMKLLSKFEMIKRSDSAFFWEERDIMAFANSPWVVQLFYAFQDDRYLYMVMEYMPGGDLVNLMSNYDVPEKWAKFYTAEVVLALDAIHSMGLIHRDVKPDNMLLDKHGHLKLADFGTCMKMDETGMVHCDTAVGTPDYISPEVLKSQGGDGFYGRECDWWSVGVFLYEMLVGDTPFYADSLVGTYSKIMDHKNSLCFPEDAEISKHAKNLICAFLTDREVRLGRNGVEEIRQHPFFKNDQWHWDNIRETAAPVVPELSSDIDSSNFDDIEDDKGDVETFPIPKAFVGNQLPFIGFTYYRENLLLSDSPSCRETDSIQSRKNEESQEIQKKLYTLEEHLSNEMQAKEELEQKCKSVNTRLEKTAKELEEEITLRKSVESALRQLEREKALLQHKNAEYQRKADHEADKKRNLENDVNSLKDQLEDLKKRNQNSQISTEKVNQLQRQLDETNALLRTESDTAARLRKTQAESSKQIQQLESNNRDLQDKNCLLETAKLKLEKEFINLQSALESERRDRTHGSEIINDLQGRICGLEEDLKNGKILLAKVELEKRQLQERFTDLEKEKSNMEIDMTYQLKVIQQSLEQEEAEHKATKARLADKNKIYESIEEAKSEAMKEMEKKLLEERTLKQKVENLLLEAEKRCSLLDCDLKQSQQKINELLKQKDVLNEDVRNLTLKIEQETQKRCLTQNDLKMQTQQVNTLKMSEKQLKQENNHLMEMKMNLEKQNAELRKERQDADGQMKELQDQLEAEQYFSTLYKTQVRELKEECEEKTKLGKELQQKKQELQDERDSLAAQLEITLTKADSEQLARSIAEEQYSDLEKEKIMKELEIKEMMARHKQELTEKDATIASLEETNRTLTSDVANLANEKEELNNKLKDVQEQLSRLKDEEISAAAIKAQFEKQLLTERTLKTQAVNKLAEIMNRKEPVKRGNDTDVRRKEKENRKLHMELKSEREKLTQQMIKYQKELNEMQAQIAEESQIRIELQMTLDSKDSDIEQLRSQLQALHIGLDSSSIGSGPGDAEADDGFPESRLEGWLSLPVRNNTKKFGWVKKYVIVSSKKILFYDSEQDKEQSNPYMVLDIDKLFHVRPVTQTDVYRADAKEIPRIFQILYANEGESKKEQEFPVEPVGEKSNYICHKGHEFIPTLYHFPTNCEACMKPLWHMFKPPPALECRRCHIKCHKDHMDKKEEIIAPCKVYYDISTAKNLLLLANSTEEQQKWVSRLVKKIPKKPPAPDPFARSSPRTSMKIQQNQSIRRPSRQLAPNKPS

SMILES	inhibition [1]	inhibition [2]	inhibition [3]	inhibition [4]	inhibition [5]	inhibition [6]	inhibition [7]	inhibition [8]	inhibition [9]	inhibition [10]	inhibition [11]	inhibition [12]	inhibition [13]	inhibition [14]	inhibition [15]	inhibition [16]	inhibition [17]	inhibition [18]	inhibition [19]	inhibition [20]
CCS(=O)(=O)c1ccc(OC)c(Nc2ncc(-c3cccc(-c4ccccc4F)c3)o2)c1	1.19%	1.19%	1.54%	0.11%	3.03%	1.57%	2.1%	0.93%	0.98%	-2.02%	1.4%	1.1%	1%	0.18%	1.38%	0.3%	0.84%	0.3%	2.3%	-0.01%
N#Cc1ccc(Oc2nccc(-c3c(-c4ccc(F)cc4)ncn3C3CCNCC3)n2)cc1	5.05%	5.58%	5.89%	2.79%	2.48%	2.19%	2.92%	1.03%	2.01%	2.51%	4.31%	2.81%	4.38%	0.36%	1.46%	1.39%	1.85%	2.38%	3.07%	0.67%
FC(F)(F)c1cccc(Nc2nccc(-c3cnn4nc(-c5ccccc5)ccc34)n2)c1	1.49%	1.55%	2.61%	1.17%	-0.32%	1.44%	-1.07%	1.18%	0.74%	0.77%	0.48%	1.21%	0.98%	1.01%	1.56%	1.05%	1.35%	1.39%	2.04%	1.3%
NC(=O)c1ccc(Oc2nccc(-c3c(-c4ccc(F)cc4)ncn3C3CCNCC3)n2)cc1	3.14%	4.58%	5.2%	4.67%	6.78%	5.65%	6.43%	3.5%	3.99%	2.81%	3.99%	3.87%	4.42%	2.06%	1.84%	-0.35%	0.53%	3.21%	4.43%	1.77%
COc1ccc2cc(-c3c(-c4ccncc4)nc(-c4ccc([S+](C)[O-])cc4C)n3C)ccc2c1 (stereo not given)	0.1%	-0.55%	-0.05%	0.69%	0.56%	0.02%	0.21%	0.49%	1.21%	-0.64%	-0.59%	-0.57%	-0.64%	-0.66%	-1.48%	-0.38%	-0.28%	0.02%	-0.67%	-0.13%
COc1cccc(/C=N/Nc2ncnc3c2cnn3-c2cccc(OC)c2)c1	1.36%	3.64%	2.93%	3.82%	4.05%	1.19%	3.17%	0.44%	1.94%	2.52%	3.6%	2.65%	3.61%	1.05%	0.75%	0.86%	1.4%	1.64%	2.21%	0.2%
O=C1Nc2ccccc2/C1=C/Nc1ccc(-n2cncn2)cc1	6.07%	4.94%	6.5%	3.06%	5.48%	2.51%	14.4%	2.56%	7.18%	1.71%	1.71%	3.63%	7.17%	2.06%	10.9%	2.37%	8.64%	3.38%	14.2%	3.31%
